The structures appear in SMILES notation. Records with an inconclusive call do not appear. Entries that show only a call come without a potency. Active and inactive are the calls of the source. The call rests on the fitted dose curve; in most records, active means well fitted activation curve with a large enough effect; inconclusive means small, poorly fitted or top-dose-only effect; inactive means flat fitted curve, though single readings scatter.
Potency means the concentration at half of the fitted maximal effect.

This test can be described thus: qHTS for Inhibitors of Cell Surface uPA Generation: Confirmatory Assay for Cherry-picked Compounds. To be noted: cell surface uPA activity generation, qHTS confirmation; series mostly up to 115 µM. The procedure, abridged: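 RAW 264.7 cells at 4000/well, incubated overnight, then treated with compounds. After 24 h at 37 C, viability was read by ATPlite luminescence. An increase in signal indicates blocked uPA-dependent LF entry.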
Regarding `COc1ccccc1N1CCN(C(=O)CCC(=O)N2CCN(c3ccc(F)cc3)CC2)CC1`, the Potency result was “inactive”.
The value for `Cc1ccc(Nc2nc(Cl)c(C=O)s2)cc1` was “inactive”.
For the molecule `COc1ccc(C(=O)CC(=O)C(=O)Nc2ccccc2)cc1`, the Potency entry is “inactive”.
The value for `COc1ccc(C(=O)OCC(=O)N(C)C2CCS(=O)(=O)C2)cc1S(=O)(=O)N(C)Cc1ccccc1` (centres undefined) was “inactive”; that for `Fc1ccc(CNc2ccccn2)cc1` was “inactive”; that for `C=C(C)C(=O)O[C@H]1C/C(C)=C\C(=O)/C=C(\C)[C@H](O)[C@@H]2OC(=O)C(=C)[C@@H]21` was “inactive”.
As for `COCCNC(=O)C(c1c[nH]c2ccccc12)N(C(=O)c1snc(C(N)=O)c1N)c1cccc(OC)c1` (centres undefined), the entry is “inactive”; as for `COc1ccccc1N=Nc1c(C)[nH]n(-c2ccccc2)c1=O`, “inactive”; as for `COc1cc(C(=O)Nc2nnc(C)s2)cc(OC)c1OC`, “inactive”.
For `COc1cc(CN2CCNC(=O)C2CC(=O)NCCCC2CCCC2)cc(OC)c1` (centres undefined), the Potency result was “inactive”.
The value for `O=C(COc1ncnc2sccc12)Nc1cccc(S(=O)(=O)N2CCCC2)c1` was “inactive”; that for `O=C(Cc1ccccc1)Nc1ccc(NC(=O)c2ccccc2)c(Cl)c1` was “inactive”.
On to `C=CCOC(=O)C1=C[C@H](c2ccc(C(F)(F)F)cc2)[C@@H](CCCO)[C@H](OCC)O1`, for which the Potency entry was “inactive”.
The value for `CCCN1CCN(C2CCCCC2NS(=O)(=O)c2ccc(Cl)cc2)CC1` (centres undefined) was “inactive”; that for `CC(=O)Oc1ccccc1C(=O)Nc1ccccc1C(=O)N1CCCC1` was “inactive”; that for `CC(C)C(NC(=O)Cc1ccccc1)C(=O)N1CCN(c2cccc(Cl)c2)CC1` (centres undefined) was “inactive”.
As for `CCOC(=O)N1CCN(C(=O)c2ccc3c(c2)sc2nc(-c4ccc(OC)cc4)cn23)CC1`, the entry is “inactive”.
As for `C=CS(=O)(=O)c1ccc(Oc2ccc(S(=O)(=O)C=C)cc2)cc1`, the figure is 58.5 µM (active).
With `COCc1c(C(=O)Nc2nc(C)cs2)oc2ccccc12`, the Potency result is “inactive”.
The value for `CCSC1=NCCN1S(=O)(=O)c1ccc(Cl)cc1` was “inactive”; that for `O=[N+]([O-])c1ccc(C[n+]2cccc(O)c2)cc1` was “inactive”; that for `C=CCNC(=S)NCC=C` was “inactive”.
As to `COc1ccc(Cc2nnc(NC(=O)Nc3ccc(F)cc3)s2)cc1`, the Potency entry is “inactive”.
The value for `COc1ccc(N2CCN(C3CCN(S(=O)(=O)c4ccc(F)cc4)CC3)CC2)cc1` was “inactive”; that for `COc1cc(NS(=O)(=O)c2ccc(NC(=S)NC(=O)COc3ccccc3OC)cc2)nc(OC)n1` was “inactive”; that for `CCOc1cc(C)c(S(=O)(=O)N2CCCCC2)cc1C` was “inactive”.
As for `CCC1(CC)NC(=O)N(CC(=O)OCC(=O)c2cc(C)c(C)cc2C)C1=O`, the entry is “inactive”; as for `CC(=O)Nc1ccc(OS(=O)(=O)c2c(C)cc(C)cc2C)cc1`, “inactive”; as for `Cc1ccc(S(=O)(=O)N2CCOCC2)cc1C(=O)OC1CCOC1=O` (centres undefined), “inactive”.
The value for `CCN(CC)CCNC(=O)/C(=C/c1cn(CC)c2ccccc12)NC(=O)c1cc(OC)c(OC)c(OC)c1` was “inactive”; that for `CCOCc1nnc(NC(=O)C2CCN(C(=O)C3CC(=O)N(c4ccc(C)cc4)C3)CC2)s1` (centres undefined) was “inactive”; that for `COc1ccc(N(CN2C(=O)c3ccccc3C2=O)C(=O)C(C)C)cc1` was “inactive”.
Turning to `CCOc1cc(S(=O)(=O)NC2CC(C)(C)NC(C)(C)C2)ccc1Cl`, the Potency entry was “inactive”.
The value for `CCc1ccc(N2CC(C(=O)Nc3ccc4c(c3)OCO4)CC2=O)cc1` (centres undefined) was “inactive”.
As for `C/C=C(/C(=C/C)c1ccc(O)cc1)c1ccc(O)cc1`, the entry is “inactive”; as for `COc1cc(NC(=S)NCCc2ccc(S(N)(=O)=O)cc2)c(OC)cc1Cl`, “inactive”.
As for `COCCNS(=O)(=O)c1cc(OC)c(C)cc1C`, the entry is “inactive”; as for `CC(=O)N1CCN(C(=O)CSc2cc(C)c(Br)cc2C)CC1`, “inactive”.
`O=C1C=C(NNC(=O)c2ccncc2)CC(c2ccccc2)C1` (centres undefined): the Potency entry was “inactive”.

Source of the values: PubChem BioAssay AID720519 (National Center for Advancing Translational Sciences (NCATS), 2013).
